Source: PubChem BioAssay (EPA / NIEHS)
Calls of active or inactive are those of the source. How the source made its calls: active means hit-call score of the fitted dose curve at least 0.9, where 1 is the maximum; inactive means score below 0.9.

Columns and labels:
[1] = molecular target: Paired box protein Pax-6 (Homo sapiens) (UniProt P26367); assay: ATG_Pax6_CIS: Attagene CIS-FACTORIAL HepG2 Assay for human Paired Box 6 (PAX6) (AID 2282956); conditions: HepG2 CIS-FACTORIAL PAX6 reporter transcription, RNA readout; actives raise or lower the signal
Chain of Paired box protein Pax-6 (Homo sapiens) (P26367 whole entry, looked up): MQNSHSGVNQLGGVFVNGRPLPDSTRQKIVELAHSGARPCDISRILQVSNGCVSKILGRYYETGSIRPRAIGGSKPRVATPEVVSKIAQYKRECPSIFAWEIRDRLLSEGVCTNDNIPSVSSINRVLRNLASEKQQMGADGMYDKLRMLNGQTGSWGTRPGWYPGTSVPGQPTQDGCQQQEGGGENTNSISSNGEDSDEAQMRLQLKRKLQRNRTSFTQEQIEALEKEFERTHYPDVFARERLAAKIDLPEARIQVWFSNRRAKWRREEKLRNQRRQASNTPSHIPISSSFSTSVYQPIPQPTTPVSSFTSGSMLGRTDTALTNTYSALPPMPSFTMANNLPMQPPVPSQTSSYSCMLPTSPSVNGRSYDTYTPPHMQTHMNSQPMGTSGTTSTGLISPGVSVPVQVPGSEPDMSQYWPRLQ
In short: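 Read-out is reporter transcript level, measured by RT-PCR with fluorescent primer extension and capillary electrophoresis after 24 h dosing of transfected HepG2 cells. Activity in either direction fitted relative to DMSO control.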

[2] = ATG_PXRE_CIS: Attagene CIS-FACTORIAL HepG2 Assay for human Pregnane X Receptor Element (PXRE) (AID 2282957); conditions: HepG2 Attagene CIS-FACTORIAL PXRE reporter, mRNA; actives raise or lower the signal
In short: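 Fluorescent capillary electrophoresis of amplified reporter cDNA gave the signal, collected 24 h after dosing HepG2 cells that held transfected cis-element reporter constructs.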

[3] = ATG_PPRE_CIS: Attagene CIS-FACTORIAL HepG2 Assay for human Peroxisome Proliferator-activated Response Element (PPRE) (AID 2282958); conditions: HepG2 PPRE cis-element reporter, Attagene transcription factor profiling; actives raise or lower the signal
In short: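 HepG2 cells are transiently transfected with multiplexed cis-promoter reporter units to report endogenous PPAR activity. After 24 h dosing, reporter mRNA is read by RT-PCR and capillary electrophoresis. Fitting is bidirectional against DMSO.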

[4] = ATG_Sox_CIS: Attagene CIS-FACTORIAL HepG2 Assay for human SRY-box transcription factor (SOX) (AID 2282960); conditions: HepG2 Attagene cis-factorial SOX reporter, mRNA; actives raise or lower the signal
In short: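 HepG2 cells transiently transfected with multiple cis-regulated reporter units, then dosed for 24 h. Reporter mRNA quantified by RT-PCR, fluorescent labelling, HpaI digestion and capillary electrophoresis; bidirectional fit versus DMSO.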

[5] = molecular target: Transcription factor Sp1 (Homo sapiens) (UniProt P08047); assay: ATG_Sp1_CIS: Attagene CIS-FACTORIAL HepG2 Assay for human Specificity Protein 1 (Sp1) (AID 2282961); conditions: HepG2 Sp1 cis-reporter transcription, actives raise or lower the signal
Chain of Transcription factor Sp1 (Homo sapiens) (P08047 whole entry, looked up): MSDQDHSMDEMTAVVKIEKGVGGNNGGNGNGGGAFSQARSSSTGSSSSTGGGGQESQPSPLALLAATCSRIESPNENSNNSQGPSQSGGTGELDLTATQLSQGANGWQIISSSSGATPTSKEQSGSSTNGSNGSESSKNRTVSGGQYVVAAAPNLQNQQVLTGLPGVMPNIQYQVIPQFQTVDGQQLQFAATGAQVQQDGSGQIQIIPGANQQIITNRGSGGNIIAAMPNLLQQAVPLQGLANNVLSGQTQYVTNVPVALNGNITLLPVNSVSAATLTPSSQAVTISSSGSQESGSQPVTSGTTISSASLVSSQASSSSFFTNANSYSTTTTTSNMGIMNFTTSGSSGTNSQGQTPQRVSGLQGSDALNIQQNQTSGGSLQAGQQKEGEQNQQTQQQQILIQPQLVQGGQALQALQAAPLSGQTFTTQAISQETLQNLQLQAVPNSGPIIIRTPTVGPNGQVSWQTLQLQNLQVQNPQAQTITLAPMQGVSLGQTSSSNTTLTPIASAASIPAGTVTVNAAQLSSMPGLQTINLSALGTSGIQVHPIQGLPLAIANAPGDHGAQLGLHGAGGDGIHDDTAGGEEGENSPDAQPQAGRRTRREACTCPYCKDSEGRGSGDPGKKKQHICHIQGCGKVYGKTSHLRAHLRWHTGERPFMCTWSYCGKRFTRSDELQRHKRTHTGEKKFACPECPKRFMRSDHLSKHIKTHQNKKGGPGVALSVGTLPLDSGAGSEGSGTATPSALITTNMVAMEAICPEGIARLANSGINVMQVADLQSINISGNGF
In short: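 HepG2 cells transiently transfected with multiplexed cis-regulated reporter constructs, chemical exposure 24 h. Reporter mRNA quantified by RT-PCR with capillary electrophoresis; bidirectional fit relative to DMSO.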

[6] = ATG_SREBP_CIS: Attagene CIS-FACTORIAL HepG2 Assay for human Sterol Regulatory Element Binding (SREBP) (AID 2282962); conditions: HepG2 Attagene cis-factorial SREBP reporter, mRNA; actives raise or lower the signal
In short: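 Endogenous SREBP activity read as cis-element-driven reporter transcript in transiently transfected HepG2, 24 h post-dosing; quantified via RT-PCR plus capillary electrophoresis of fluorescent fragments. Gain or loss of signal fitted relative to DMSO baseline.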

[7] = molecular target: Signal transducer and activator of transcription 3 (Homo sapiens) (UniProt P40763); assay: ATG_STAT3_CIS: Attagene CIS-FACTORIAL HepG2 Assay for human Signal Transducer and Activator of Transcription 3 (STAT3) (AID 2282963); conditions: HepG2, Attagene cis-factorial STAT3 reporter transcription; actives raise or lower the signal
Chain of Signal transducer and activator of transcription 3 (Homo sapiens) (P40763 whole entry, looked up): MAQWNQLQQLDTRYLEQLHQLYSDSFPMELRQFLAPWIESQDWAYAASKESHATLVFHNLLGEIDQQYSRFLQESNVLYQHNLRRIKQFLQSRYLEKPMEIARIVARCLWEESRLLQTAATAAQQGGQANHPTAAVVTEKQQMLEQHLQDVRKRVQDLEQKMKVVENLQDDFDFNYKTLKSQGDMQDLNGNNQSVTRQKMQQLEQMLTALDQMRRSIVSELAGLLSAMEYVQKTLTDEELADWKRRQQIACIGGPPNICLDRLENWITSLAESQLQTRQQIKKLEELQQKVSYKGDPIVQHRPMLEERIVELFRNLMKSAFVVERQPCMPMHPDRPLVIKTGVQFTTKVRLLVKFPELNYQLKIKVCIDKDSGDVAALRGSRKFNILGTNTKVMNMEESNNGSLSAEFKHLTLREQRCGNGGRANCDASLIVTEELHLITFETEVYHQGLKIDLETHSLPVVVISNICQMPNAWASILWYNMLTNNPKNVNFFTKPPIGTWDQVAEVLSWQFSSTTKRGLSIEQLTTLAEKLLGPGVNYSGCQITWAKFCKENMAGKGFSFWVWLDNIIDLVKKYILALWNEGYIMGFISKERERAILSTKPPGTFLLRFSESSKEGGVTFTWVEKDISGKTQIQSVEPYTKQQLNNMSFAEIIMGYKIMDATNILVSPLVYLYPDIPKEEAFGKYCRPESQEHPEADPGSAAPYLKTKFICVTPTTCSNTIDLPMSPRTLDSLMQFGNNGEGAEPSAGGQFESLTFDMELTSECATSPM
In short: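 Readout is reporter transcript quantified by RT-PCR and capillary electrophoresis, with 6-FAM primer extension and HpaI digestion. Total RNA is taken 24 h after dosing transiently transfected HepG2 carrying cis-regulated reporter units. Bidirectional fit against DMSO.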

[8] = ATG_TA_CIS: Attagene CIS-FACTORIAL HepG2 Assay for human TA Basal Promoter (AID 2282964); conditions: HepG2 Attagene CIS-factorial TA basal promoter reporter; actives raise or lower the signal
In short: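 HepG2 cells transiently transfected with multiple reporter units under cis promoter elements, reporting endogenous transcription factor activity; this endpoint tracks the TA basal promoter as background control. Reporter mRNA after 24 h dosing measured by RT-PCR/capillary electrophoresis; bidirectional fits versus DMSO.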

[9] = ATG_TCF_b_cat_CIS: Attagene CIS-FACTORIAL HepG2 Assay for human T-Cell-Factor with beta-catenin (TCF/b-cat) (AID 2282965); conditions: HepG2 TCF/beta-catenin cis-reporter transcription, actives raise or lower the signal
In short: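 Measured: reporter mRNA in HepG2 transiently transfected with cis-promoter reporter units, 24 h after chemical addition. Fitting was bidirectional, DMSO as negative control.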

[10] = ATG_RORE_CIS: Attagene CIS-FACTORIAL HepG2 Assay for human RAR-related Orphan Receptor Element (RORE) (AID 2282959); conditions: HepG2 Attagene cis-factorial RORE reporter, mRNA; actives raise or lower the signal
In short: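 HepG2 cells carrying transiently transfected cis-regulated reporter units; RORE-driven reporter mRNA quantified 24 h post-dosing by RT-PCR, 6-FAM primer extension, HpaI digestion and capillary electrophoresis. Bidirectional fit versus DMSO.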

Measured: AC50

CCOC(=O)[C@@H](C)Oc1ccc(Oc2nc3ccc(Cl)cc3o2)cc1
active: [3] 100 µM
inactive: [1] | [2] | [4] | [5] | [6] | [7] | [8] | [9]

CCCC(C)=O
inactive: [1] | [2] | [3] | [10] | [6] | [7] | [8] | [9]

CCOc1ccc(N=Nc2ccc(C=Cc3ccc(N=Nc4ccc(OCC)cc4)cc3S(=O)(=O)O)c(S(=O)(=O)O)c2)cc1
active: [2] 39.9 µM
inactive: [1] | [3] | [4] | [6] | [7] | [8] | [9]

CCCOC(=O)c1c(Cl)c(Cl)c(Cl)c(Cl)c1C(=O)OCCC
active: [2] 1.64 µM | [5] 67.1 µM | [6] 100 µM
inactive: [1] | [3] | [7] | [8] | [9]

c1ccc(CN(Cc2ccccc2)Cc2ccccc2)cc1
inactive: [1] | [10] | [4] | [6] | [7] | [8]
active: [2] 2.51 µM | [5] 165 µM

COc1ccc(CCN2CCC(Nc3nc4ccccc4n3Cc3ccc(F)cc3)CC2)cc1
inactive: [1] | [2] | [3] | [10] | [7] | [8] | [9]
active: [6] 2.12 µM

Cc1cc(C)nc(NS(=O)(=O)c2ccc(N)cc2)n1
inactive: [1] | [3] | [4] | [5] | [6] | [7] | [9]
active: [2] 46.5 µM

CC(C)OCCO
inactive: [1] | [2] | [10] | [4] | [6] | [7]

CCCCCCCCN1CCCC1=O
active: [1] 144 µM | [2] 26.2 µM | [7] 168 µM
inactive: [10] | [4] | [5] | [6] | [8] | [9]

CC1=NN(c2ccc(S(=O)(=O)O)cc2)C(=O)C1
inactive: [1] | [2] | [10] | [4] | [5] | [6] | [7] | [9]

CCCCC(CC)C(=O)OC(C)C (stereo unspecified)
inactive: [1] | [2] | [10] | [4] | [5] | [6] | [7] | [8] | [9]

COc1ccccc1[N+](=O)[O-]
inactive: [1] | [10] | [4] | [5] | [6] | [7] | [8] | [9]
active: [2] 71.7 µM

CCCCCCC(C)(C)S
inactive: [1] | [10] | [4] | [5] | [6] | [7] | [8] | [9]
active: [2] 39 µM

CCCCCCCCCC(C)C=O (stereo unspecified)
active: [2] 51.1 µM
inactive: [1] | [10] | [4] | [5] | [6] | [7] | [9]

CC(=O)O[C@@H]1CC2CCC1(C)C2(C)C (stereo partly specified)
inactive: [1] | [2] | [10] | [4] | [5] | [6] | [7] | [9]

CC[N+](C)(CC)CC
inactive: [1] | [2] | [10] | [4] | [5] | [6] | [7] | [8] | [9]

CCCC(=O)C(CC)Sc1ccoc1C (stereo unspecified)
inactive: [1] | [10] | [4] | [5] | [6] | [7] | [8] | [9]
active: [2] 5.68 µM

Nc1c(S(=O)(=O)O)cc(Br)c2c1C(=O)c1ccccc1C2=O
active: [2] 22.4 µM | [10] 100 µM | [8] 100 µM
inactive: [1] | [5] | [6] | [7] | [9]

Cc1occc(=O)c1OC(=O)C(C)C
inactive: [1] | [2] | [10] | [4] | [5] | [6] | [7] | [8] | [9]

CCCOCCO
inactive: [1] | [2] | [4] | [5] | [6] | [7] | [8] | [9]

C[C@H](CCC(=O)NCC(=O)O)[C@H]1CC[C@H]2[C@@H]3[C@H](O)C[C@@H]4C[C@H](O)CC[C@]4(C)[C@H]3C[C@H](O)[C@]12C
inactive: [1] | [2] | [10] | [4] | [6] | [7] | [8] | [9]

CCOC(=O)c1ccc(N)cc1
active: [2] 27 µM
inactive: [1] | [10] | [4] | [5] | [6] | [7] | [8] | [9]

OCCOCCN1CCN(C2=Nc3ccccc3Sc3ccccc32)CC1
active: [2] 7.41 µM
inactive: [1] | [10] | [4] | [5] | [6] | [7] | [8] | [9]

C[C@@H]1CCN(C(=O)[C@H](CCCN=C(N)N)NS(=O)(=O)c2cccc3c2NC[C@H](C)C3)[C@@H](C(=O)O)C1
inactive: [1] | [2] | [4] | [5] | [6] | [7] | [8] | [9]

OCC#CCO
inactive: [1] | [2] | [10] | [4] | [5] | [6] | [7] | [8] | [9]

Cc1cc(S(=O)(=O)O)ccc1N=Nc1c(O)ccc2ccccc12
inactive: [1] | [2] | [4] | [5] | [6] | [7] | [8] | [9]
active: [10] 4.16 µM

COC(=O)c1ccc(OC)cc1
inactive: [1] | [2] | [4] | [5] | [6] | [7] | [8] | [9]
